# According to PubChem BioAssay (EPA / NIEHS):
# Records with an inconclusive call do not appear. Activity calls are given as the source filed them. The calls were made as follows: active = hit-call score of the fitted dose curve at least 0.9, where 1 is the maximum; inconclusive = response in the unintended direction; inactive = score below 0.9.
# Experiment: ACEA_ER_AUC_viability: ACEA Biosciences xCELLigence Real-Time Cell Analysis on Estrogen Receptor Agonism for Viability (AID 2283782);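 also: continuous compound exposure with impedance area under curve over 80 h; hit means loss of impedance signal meaning reduced cell growth or viability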
# How it was run: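 T47D cells preconditioned in phenol red-free RPMI with charcoal-stripped FBS, then dosed with 8-point 1:4 series from 100 uM (up to 0.5% DMSO). Impedance monitored up to ~80 h; area-under-curve loss versus DMSO taken as viability.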
Structure (SMILES),outcome,AC50
COS(=O)(=O)c1ccc(C)cc1,inactive,
COP(=S)(OC)Oc1cc(Cl)c(Br)cc1Cl,,92.6 µM (active)
CN(C)N=O,inactive,
C=CC#N,inactive,
CCCCP(CCCC)CCCC,,27.9 µM (active)
O=C(CCl)CCl,,62.7 µM (active)
NC(=O)CF,inactive,
